The source made the active and inactive calls.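 How the source made its calls: active means high combined rank on largest and smallest cell-count-weighted shift across three tests, rank score above 45, floors 50 and 25 (some results past the limit were not filed as active); inactive means the rest.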
Test: LNCaP granularity increase inducers, single-point recheck – cell-based, side scatter shift, flow cytometry, confirmation (AID 1069);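 further: LNCaP human prostate cancer cells in low-serum medium with charcoal-stripped FBS; percent of cells with raised granularity gated so DMSO controls show 10%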
Settings: LNCaP differentiation, 4 d, stronger effect = higher value

Structure (SMILES) | side scatter shift (at 100 µM) | side scatter shift (side scatter shift, at 10 µM)
CN1CCN(CCCNC(=O)c2cc3c(-c4ccc(Cl)cc4)nn(C)c3s2)CC1 | 14.3% (active) | 57%
Cc1ccc(Oc2ccc(S(=O)(=O)N3CCOCC3)cc2C(N)=O)c(-n2nc3ccccc3n2)c1 | 20% (inactive) | 21.3%
C=CCn1cc(C(=O)N2CCN(C)CC2)c(=O)c2cc(S(=O)(=O)N3CCCC3)ccc21 | 8.9% (inactive) | 1.6%
CCSc1nnc(Cn2c(=O)sc3ccccc32)n1-c1ccccc1C | 20.5% (inactive) | 9.7%
CCCN(CCC)CCNC(=O)C1CCN(Cc2nc(-c3ccc(Cl)cc3)oc2C)CC1 | 76.4% (active) | 74%
Cc1cc(=O)n2nc(N3CCCC3C(=O)NCc3ccccn3)sc2n1 (centres undefined) | 4% (inactive) | 7.1%
COc1ccc(Nc2nc(N3CCCC3)c3ccccc3n2)cc1 | 14% (inactive) | 21.6%
COc1cc2nc(N3CCN(C(=O)C4COc5ccccc5O4)CC3)nc(N)c2cc1OC (centres undefined) | 0% (active) | 55.2%
Cc1oc(-c2cccc(Cl)c2)nc1CN1CCCC(C(=O)NCc2ccco2)C1 (centres undefined) | 50% (inactive) | 5.55%
CCN(CC)CCNC(=O)c1ccc(N2CCCCC2)c(NS(=O)(=O)c2ccc(C)cc2)c1 | 17.6% (inactive) | 38.6%
Cn1c(C(=O)NCCCN2CCN(c3cccc(Cl)c3)CC2)cc2c(=O)n(C)c3ccccc3c21 | 69.6% (active) | 5.45%
COc1ccc(C(CC(=O)O)NC(=O)Cc2ccccc2)cc1 (centres undefined) | 2.7% (inactive) | 3.1%
CCn1c(C(=O)NCCCN2CCc3ccccc3C2)cc2sccc21 | 12.5% (inactive) | 14.8%
CCOc1ccccc1NC(=O)CCC(=O)O | 6.7% (inactive) | 6.85%
CN(C)c1ccc(-c2nn3c(-c4ccc(Cl)cc4Cl)nnc3s2)cc1 | 50% (inactive) | 4.15%
C=CCn1c(=N)n(CC(O)COc2ccc(OC)cc2)c2ccccc21 (centres undefined) | 18.9% (inactive) | 10.9%
CCOC(=O)N1CCN(C(=O)C2CCN(Cc3nc(-c4ccccc4C)oc3C)CC2)CC1 | 30.6% (inactive) | 5.15%
Cc1cc(O)c(-c2cc(C(=O)Nc3ccc(S(=O)(=O)N4CCOCC4)cc3)[nH]n2)cc1C | 5.6% (inactive) | 9.8%
O=C(Nc1ccc2oc(Cc3ccc(Cl)cc3)nc2c1)c1cccnc1 | 17.6% (inactive) | 6.7%

Structure (SMILES) | side scatter shift (at 100 µM) | side scatter shift (side scatter shift, at 10 µM)
N#CC1=C(N)OC2=C(C(=O)CCC2)C1c1ccc(OC(=O)N2CCOCC2)cc1 (centres undefined) | 7.8% (inactive) | 2.45%
CCc1cc(C)cc(OCCNC(=O)c2ncn[nH]2)c1 | 3.5% (inactive) | 0%
CCOC(=O)CSc1nnc(CNC(=O)c2ccccc2OC)n1-c1ccc(OC)cc1 | 11.3% (inactive) | 4.3%
CCOc1nc(-c2ccccc2O)nc2ccccc12 | 13.5% (inactive) | 8.8%
CCC(C)NC(=O)c1cn(C)c(=O)c2cc(OC)c(OC)cc12 (centres undefined) | 25.6% (inactive) | 5.2%
COc1ccc(Cl)cc1N1CCN(CCNC(=O)Nc2ccccc2C)CC1 | 16.7% (inactive) | 3.25%
COc1ccc(Cc2n[nH]c(=O)c3ccccc23)cc1OC | 5.3% (inactive) | 5.7%
CN(CC(=O)Nc1ccc2c(c1)OCCO2)S(=O)(=O)c1cccc2cccnc12 | 16.8% (inactive) | 3.95%
O=C(CSc1c[nH]c2ccccc12)N1CCOCC1 | 11.4% (inactive) | 4.25%
CCOC(=O)C1=C(O)CCn2c1nc1ccccc12 | 18% (inactive) | 3.3%
CCOC(=O)c1c(C)n(C)c2ccc(OCC(O)CNC(CC)CO)cc12 (centres undefined) | 58.6% (active) | 3.3%
COc1ccc(NC(=O)NCCCN2CCN(c3cc(C)ccc3C)CC2)cc1 | 0% (inactive) | 7.1%
COc1ccc(N2CCN(CCCNC(=O)C3(S(=O)(=O)c4ccc(Cl)cc4)CC3)CC2)cc1 | 26.9% (inactive) | 2.45%
CCCCOC(=O)CSc1nc2c(cc1C#N)C(=O)CC(C)(C)C2 | 16.3% (inactive) | 5.85%
CCOc1ccc(OCC)c(NC(=O)C2CCCN(S(=O)(=O)c3c(C)noc3C)C2)c1 (centres undefined) | 19.8% (inactive) | 2.05%
CC(C)(O)c1cn(-c2nonc2N)nn1 | 10.4% (inactive) | 5.4%
O=C(NCCCN1CCN(c2cccc(Cl)c2)CC1)C1CCC(=O)N1Cc1ccccc1Cl (centres undefined) | 33.3% (inactive) | 11.4%
Cc1ccc(S(=O)(=O)NCCCCC(NC(=O)OC(C)(C)C)C(=O)O)cc1 (centres undefined) (tested in a mixture with another compound) | 8.9% (inactive) | 5.45%

From PubChem BioAssay AID1069 (NMMLSC, 2008)
